Laboratory results published in the supplement of paper PMC13380429.
Values without a mark were called inactive.

Each compound was assayed on Vero E6 infected with SARS-CoV-2 (assay: inhibition of SARS-CoV-2 cytopathic effect; higher = more antiviral protection, active = above 15). Conditions: 10000 nM; 48 h.

| Compound | inhibition of SARS-CoV-2 cytopathic effect |
| --- | --- |
| Cc1cnc(Nc2ccc(OCCN3CCCC3)cc2)nc1Nc1cccc(S(=O)(=O)NC(C)(C)C)c1 [fedratinib] | -18.4% |
| CCC(=O)O[C@H]1[C@H](O[C@@H]2[C@@H](C)[C@H](O[C@H]3C[C@@](C)(OC)[C@@H](O)[C@H](C)O3)[C@@H](C)C(=O)O[C@H](CC)[C@@](C)(O)[C@H](O)[C@@H](C)C(=O)[C@H](C)C[C@@]2(C)O)O[C@H](C)C[C@@H]1N(C)C [erythromycin-estolate] | -0.99% |
| O=c1c(O)c(-c2ccc(O)c(O)c2)oc2cc(O)ccc12 [fisetin] | -1.68% |
| O=[N+]([O-])c1ccc(O)c([N+](=O)[O-])c1 [2,4-dinitrophenol] | 2.69% |
| N=C(N)NCc1cccc(I)c1 [iobenguane] | 6.21% |
| COc1cc2nccc(Oc3ccc(NC(=O)NC4CC4)c(Cl)c3)c2cc1C(N)=O [lenvatinib] | 8.44% |
| CNC(=O)c1c(I)c(C(=O)NCC(=O)Nc2c(I)c(C(=O)O)c(I)c(C(=O)NCCO)c2I)c(I)c(N(C)C(C)=O)c1I [ioxaglic-acid] | 0.41% |
| Oc1ccc(CC2NCCc3cc(O)c(O)cc32)cc1 (centres undefined) [higenamine] | -2.56% |
| CCOC(=O)C1=C(C)NC(=S)NC1c1cccc(O)c1 (centres undefined) [monastrol] | -1.39% |
| O=C/C=C/c1ccccc1 [cinnamaldehyde] | 5.38% |
| O=C(O)C(=O)CBr [3-bromopyruvate] | 1.43% |
| CN1CC[C@@H](NC(=O)Nc2ccc(C#N)cc2)C[C@@H]1c1nc2ccccc2[nH]1 [glasdegib] | 1.71% |
| COc1cc(C(=O)OCCCN2CCCN(CCCOC(=O)c3cc(OC)c(OC)c(OC)c3)CC2)cc(OC)c1OC [dilazep] | 4.8% |
| COC(=O)[C@]12CCC(C)(C)C[C@H]1[C@H]1C(=O)C=C3[C@@]4(C)C=C(C#N)C(=O)C(C)(C)[C@@H]4CC[C@@]3(C)[C@]1(C)CC2 [Bardoxolone Methyl] | -23.4% |
| CC(=O)OC[C@H](N)C(=O)O [O-acetyl-L-serine] | -0.72% |
| CCN1C(=O)NC(c2ccccc2)C1=O (centres undefined) [ethotoin] | -0.15% |
| CN1CCCN=C1/C=C/c1cccs1 [pyrantel-pamoate] | -3.05% |
| O=c1ccc2ccc(O)c(O)c2o1 [daphnetin] | 2.15% |
| CC(C)(C)c1ccc(C(O)CCCN2CCC(C(O)(c3ccccc3)c3ccccc3)CC2)cc1 (centres undefined) [terfenadine] | -21.1% |
| COc1cc2c(Nc3ccc(Cl)c(Cl)c3F)ncnc2cc1OC[C@@H]1C[C@@H]2CN(C)C[C@@H]2C1 | -22.4% |

| Compound | inhibition of SARS-CoV-2 cytopathic effect |
| --- | --- |
| CC/C(=C(\c1ccccc1)c1ccc(OCCN(C)C)cc1)c1ccccc1 [tamoxifen] | 11.2% |
| N[C@@H](C(=O)O)c1ccc(C(=O)O)c(O)c1 (racemic) [4-carboxy-3-hydroxyphenylglycine-(RS)] | -0.565% |
| N#C[C@@H]1C[C@@H]2C[C@@H]2N1C(=O)[C@@H](N)C12CC3CC(CC(O)(C3)C1)C2 | 2.08% |
| O=C(CCCN1CCC2(CC1)C(=O)NCN2c1ccccc1)c1ccc(F)cc1 [spiperone] | 81.1% (active) |
| CCC[C@@H](NC(=O)N1C(=O)C(CC)(CC)[C@@H]1Oc1ccc(C(=O)N2CCN(C)CC2)cc1)c1ccc2c(c1)OCO2 | -6.67% |
| CC(C)c1ccc(NC(=O)Cn2cnc3c2c(=O)n(C)c(=O)n3C)cc1 | 3.83% |
| CN1CCc2c(c3ccccc3n2Cc2ccccc2)C1 [mebhydrolin] | -1.08% |
| COc1cc2c(cc1OC)C1CC(=O)C(CC(C)C)CN1CC2 (centres undefined) [tetrabenazine] | 0.85% |
| CC#CC(=O)N1CCC[C@H]1c1nc(-c2ccc(C(=O)Nc3ccccn3)cc2)c2c(N)nccn12 [acalabrutinib] | -0.34% |
| Fc1ccccc1CNCc1ccc(-c2ccnc3[nH]ccc23)cc1 | -7.9% |
| CCC/C=C1\OC(=O)C2=C1CCC=C2 [ligustilide] | 5.79% |
| O=C(Nc1ncc(SCCN2CCCC2)s1)[C@]1(c2ccc(S(=O)(=O)C3CC3)cc2)C[C@H]1C1CCCCC1 | -5.6% |
| CC12CCC(CC1=O)C2(C)C (stereo not drawn) [camphor-(+)] | -0.53% |
| CN[C@@H](C)[C@H](O)c1ccccc1 [ephedrine] | -0.52% |
| CC(=O)O[C@@H]1CC[C@@]2(C)[C@@H](CC[C@]3(C)[C@@H]2C(=O)C=C2[C@@H]4[C@@H](C)[C@H](C)CC[C@]4(C)CC[C@]23C)[C@@]1(C)C(=O)O [acetyl-11-keto-beta-boswellic-acid] | -0.995% |
| O=C1c2c(O)cccc2C([C@@H]2O[C@H](CO)[C@@H](O)[C@H](O)[C@H]2O)c2cc(CO)cc(O)c21 (some centres undefined) [aloin] | 1.29% |
| CC(C)(C)S(=O)(=O)N[C@H]1CC[C@H](C(=O)Nc2ccc(C(F)(F)F)cn2)CC1 [velneperit] | -1.63% |
| CC(C)CCC[C@@H](C)[C@H]1CC[C@H]2[C@@H]3CC=C4C[C@@H](O)CC[C@]4(C)[C@H]3CC[C@]12C [cholesterol] | 2.29% |
| CC1(C)O[C@@H]2[C@@H](CO[C@@]3(COS(N)(=O)=O)OC(C)(C)O[C@@H]23)O1 [topiramate] | -0.18% |
